The panel holds about 83,000 compounds, 20% with a hit somewhere; the sample as a whole holds those more often.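 For each line, cells grew in 96-well plates with the test compound present at a single concentration for 48 hours.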 Calls of active or inactive are those of the source. How the source made its calls: active means growth percent below 10; inactive means the rest.
What follows are compounds tested on NCI-H522 lung (assay: NCI-60 one-dose screen, 48 h (100 = growth as untreated, 0 = no growth, -100 = all killed)). Conditions: 10 µM unless noted.
For CC(C)Cc1ccc(C(C)C(=O)NCc2ccc(Cn3c(=O)sn(-c4ccc(Cl)cc4)c3=O)cc2)cc1 (stereo unspecified), the growth was 91.9% (inactive). In the case of COc1ccc(Cn2nc3c(c2-c2cc(OC)c(OC)c(OC)c2)-c2oncc2CC3)cc1, the growth is reported as 12.7% (inactive). Cc1ccc(C(c2c(O)c3cc(Br)ccc3[nH]c2=O)c2c(O)c3cc(Br)ccc3[nH]c2=O)cc1 was tested, and the growth was 77.8% (inactive). For CN1CCN(Cc2ccc(NC(=O)c3cncc(C#Cc4cnccc4C(F)(F)F)c3)cc2C(F)(F)F)CC1, the growth was 79.4% (inactive). COc1ccc(/C=C/c2n[nH]c3ccc(N4CCOC4=O)cc23)cc1 was tested, and the growth was 51.3% (inactive). With COc1cc2nnn3c4ncccc4c(N=O)c3c2cc1OC the growth was -34.3% (active). Cc1cc2nc(-c3ccccc3)c(-c3ccccc3)nc2cc1C was tested, and the growth was 94.9% (inactive). With Cc1ccc2[nH]c(=O)cc(-n3nncc3COc3ccc(C=O)cc3)c2c1 the growth was 89.7% (inactive). In the case of CCCOc1nc(SCCC)nc2c1cnn2-c1ccccc1, the growth is reported as 3.95% (active). For NC(=O)c1cccc(-c2ccccc2N2CCCCC2)c1, the growth was 85.7% (inactive). For COc1cc2ncnc(Nc3ccc(C(=O)/C=C/c4ccc(C(F)(F)F)cc4F)cc3)c2cc1OC, the growth was 98.3% (inactive). CC(=O)OCCCCCNc1ccccc1 was tested, and the growth was 95.1% (inactive). For O=C(Nc1sc2c(c1C(=O)O)CCCC2)c1cccc(C(F)(F)F)c1, the growth was 78.7% (inactive). For CCN1C(=O)N(CC)C2NC(SC)=NC21 (stereo unspecified), the growth was 102% (inactive). For C/C(=C(/c1ccccc1)c1ccc(OCC(O)CN2CCOCC2)cc1)c1ccccc1 (stereo unspecified), the growth was 73.3% (inactive). In the case of COc1ccc(C(=O)c2cc3c(N)c(C(=O)Nc4ccc(Br)cc4)sc3nc2C)cc1, the growth is reported as 39.6% (inactive). With CCOC(=O)Oc1c(OC)cc(C(=O)O[C@@H]2C[C@@H]3CN4CCc5c([nH]c6cc(OC)ccc56)[C@H]4C[C@@H]3[C@H](C(=O)OC)[C@H]2OC)cc1OC the growth was 73.8% (inactive). With COc1ccc(-c2nc(N/N=C/c3ccco3)nc(N3CCOCC3)c2C#N)cc1 the growth was 76.9% (inactive). For CCC(=O)c1ccc(O)c(OC)c1, the growth was 88.2% (inactive). In the case of COc1ccc(-c2nc(N=Nc3c(O)[nH]c4ccccc34)nc(N3CCOCC3)c2C#N)cc1, the growth is reported as 72.1% (inactive). CCCCCCCCCCCCCCCC(=O)OC[C@@]1(O)C[C@@]23CC[C@@H]4C(C)(C)[C@H](O)CC[C@@]4(C)[C@@H]2CC[C@H]1C3 was tested, and the growth was 91.2% (inactive). For FC(F)(F)Oc1cccc(-c2cc(NCCCCCCNc3cc(-c4cccc(OC(F)(F)F)c4)nc4ccc(N5CCCC5)cc34)c3cc(N4CCCC4)ccc3n2)c1, the growth was -49.5% (active). For COc1ccc(C2=C(c3ccccc3)c3ccc(OC(C)=O)cc3OC2(C)C)cc1, the growth was 88.8% (inactive). Cc1c2c(cc[n+]1Cc1ccc(F)cc1)c1ccc(OCc3cccc(F)c3)cc1n2Cc1cccc(F)c1 was tested, and the growth was -80.1% (active). In the case of CC1=CC2(C)/C=C(C)/C=C\CC(O)/C=C3/C=CC(=C4C(=O)OC2(CC1C)C4=O)OC3 (stereo unspecified), the growth is reported as -50.5% (active). In the case of O=C1OC(=O)C2C1CC=CC2c1ccccc1 (stereo unspecified), the growth is reported as 93.6% (inactive). C=C(C)[C@H]1CC/C(C)=C/CC[C@]2(C)O[C@H]2CC/C(COC(=O)[C@@H](OC(C)=O)[C@H](NC(=O)c2ccccc2)c2ccccc2)=C\[C@@H]1O was tested, and the growth was 59.5% (inactive). O=C(O)c1cn(C2CC2)c2cc(N3CCN(C(=O)C[n+]4cccc5ccccc54)CC3)c(F)cc2c1=O was tested, and the growth was -90% (active). For COc1ccc(Nn2c(SCC(=O)Nc3nc(-c4ccc(Cl)cc4)cs3)nc(C)c2C)cc1, the growth was 66.2% (inactive). For Cn1c2c(Cl)c(Cl)ccc2c2cc(N)[nH]c(=O)c21, the growth was 92.4% (inactive). For CC(=O)c1c[nH]c2ccc(-c3ccnc(Nc4ccc(NC(=O)c5cccc(F)c5)c(CN5CCOCC5)c4)n3)cc12, the growth was 0.424% (active). In the case of Clc1nc(Nc2ccccc2)nc(Nc2ccccc2)n1, the growth is reported as 83.8% (inactive). In the case of O=C1Nc2c(ccc(Cl)c2Cl)/C1=C/c1ccccn1, the growth is reported as 71% (inactive). With Cc1ccc2nc3c(cc2c1)CSc1nnc(-c2ccc[nH]c2=S)n1N3 the growth was 83.7% (inactive). With CN1CCN(C(=O)[C@]2(C)CC[C@]3(C)CC[C@]4(C)C(=CC(=O)[C@@H]5[C@@]6(C)CCC(=O)NC(C)(C)[C@@H]6CC[C@]54C)[C@@H]3C2)CC1 the growth was 90.6% (inactive). For COc1ccc(-c2nn(Cc3ccccc3)c3c2-c2oncc2CC3)cc1OC, the growth was 98.9% (inactive). With O=c1[nH]c2c(s1)CCCC2CN1CCCCC1 (stereo unspecified) the growth was 89.5% (inactive). With CC(C)(C)CC(C)(C)Nc1c(-c2ccc3c(c2)OCO3)nc2cnccn12 the growth was 74.1% (inactive).

The compounds below were run on A549/ATCC NSCLC in the same assay as above. Conditions: 10 µM unless noted.
In the case of CC(C)Cc1ccc(C(C)C(=O)NCc2ccc(Cn3c(=O)sn(-c4ccc(Cl)cc4)c3=O)cc2)cc1 (stereo unspecified), the growth is reported as 75.4% (inactive). In the case of COc1ccc(Cn2nc3c(c2-c2cc(OC)c(OC)c(OC)c2)-c2oncc2CC3)cc1, the growth is reported as 95.2% (inactive). In the case of Cc1ccc(C(c2c(O)c3cc(Br)ccc3[nH]c2=O)c2c(O)c3cc(Br)ccc3[nH]c2=O)cc1, the growth is reported as 89.5% (inactive). With CN1CCN(Cc2ccc(NC(=O)c3cncc(C#Cc4cnccc4C(F)(F)F)c3)cc2C(F)(F)F)CC1 the growth was 94% (inactive). With COc1ccc(/C=C/c2n[nH]c3ccc(N4CCOC4=O)cc23)cc1 the growth was 1.87% (active). In the case of COc1cc2nnn3c4ncccc4c(N=O)c3c2cc1OC, the growth is reported as 95.2% (inactive). For Cc1cc2nc(-c3ccccc3)c(-c3ccccc3)nc2cc1C, the growth was 97.9% (inactive). With Cc1ccc2[nH]c(=O)cc(-n3nncc3COc3ccc(C=O)cc3)c2c1 the growth was 103% (inactive). With CCCOc1nc(SCCC)nc2c1cnn2-c1ccccc1 the growth was 100% (inactive). NC(=O)c1cccc(-c2ccccc2N2CCCCC2)c1 was tested, and the growth was 99.1% (inactive). With COc1cc2ncnc(Nc3ccc(C(=O)/C=C/c4ccc(C(F)(F)F)cc4F)cc3)c2cc1OC the growth was 95.2% (inactive). For CC(=O)OCCCCCNc1ccccc1, the growth was 101% (inactive). In the case of O=C(Nc1sc2c(c1C(=O)O)CCCC2)c1cccc(C(F)(F)F)c1, the growth is reported as 85.3% (inactive). With CCN1C(=O)N(CC)C2NC(SC)=NC21 (stereo unspecified) the growth was 103% (inactive). For C/C(=C(/c1ccccc1)c1ccc(OCC(O)CN2CCOCC2)cc1)c1ccccc1 (stereo unspecified), the growth was 87.2% (inactive). For COc1ccc(C(=O)c2cc3c(N)c(C(=O)Nc4ccc(Br)cc4)sc3nc2C)cc1, the growth was 79.5% (inactive). CCOC(=O)Oc1c(OC)cc(C(=O)O[C@@H]2C[C@@H]3CN4CCc5c([nH]c6cc(OC)ccc56)[C@H]4C[C@@H]3[C@H](C(=O)OC)[C@H]2OC)cc1OC was tested, and the growth was 41.8% (inactive). For COc1ccc(-c2nc(N/N=C/c3ccco3)nc(N3CCOCC3)c2C#N)cc1, the growth was 81.9% (inactive). CCC(=O)c1ccc(O)c(OC)c1 was tested, and the growth was 86.5% (inactive). In the case of COc1ccc(-c2nc(N=Nc3c(O)[nH]c4ccccc34)nc(N3CCOCC3)c2C#N)cc1, the growth is reported as 51.7% (inactive). With CCCCCCCCCCCCCCCC(=O)OC[C@@]1(O)C[C@@]23CC[C@@H]4C(C)(C)[C@H](O)CC[C@@]4(C)[C@@H]2CC[C@H]1C3 the growth was 104% (inactive). FC(F)(F)Oc1cccc(-c2cc(NCCCCCCNc3cc(-c4cccc(OC(F)(F)F)c4)nc4ccc(N5CCCC5)cc34)c3cc(N4CCCC4)ccc3n2)c1 was tested, and the growth was -75% (active). With COc1ccc(C2=C(c3ccccc3)c3ccc(OC(C)=O)cc3OC2(C)C)cc1 the growth was 87.7% (inactive). In the case of Cc1c2c(cc[n+]1Cc1ccc(F)cc1)c1ccc(OCc3cccc(F)c3)cc1n2Cc1cccc(F)c1, the growth is reported as 25.1% (inactive). In the case of CC1=CC2(C)/C=C(C)/C=C\CC(O)/C=C3/C=CC(=C4C(=O)OC2(CC1C)C4=O)OC3 (stereo unspecified), the growth is reported as 8.64% (active). With O=C1OC(=O)C2C1CC=CC2c1ccccc1 (stereo unspecified) the growth was 88% (inactive). In the case of C=C(C)[C@H]1CC/C(C)=C/CC[C@]2(C)O[C@H]2CC/C(COC(=O)[C@@H](OC(C)=O)[C@H](NC(=O)c2ccccc2)c2ccccc2)=C\[C@@H]1O, the growth is reported as 87.3% (inactive). O=C(O)c1cn(C2CC2)c2cc(N3CCN(C(=O)C[n+]4cccc5ccccc54)CC3)c(F)cc2c1=O was tested, and the growth was 98.7% (inactive). With COc1ccc(Nn2c(SCC(=O)Nc3nc(-c4ccc(Cl)cc4)cs3)nc(C)c2C)cc1 the growth was 44% (inactive). Cn1c2c(Cl)c(Cl)ccc2c2cc(N)[nH]c(=O)c21 was tested, and the growth was 15.1% (inactive). CC(=O)c1c[nH]c2ccc(-c3ccnc(Nc4ccc(NC(=O)c5cccc(F)c5)c(CN5CCOCC5)c4)n3)cc12 was tested, and the growth was 8.56% (active). For Clc1nc(Nc2ccccc2)nc(Nc2ccccc2)n1, the growth was 104% (inactive). For O=C1Nc2c(ccc(Cl)c2Cl)/C1=C/c1ccccn1, the growth was 13% (inactive). Cc1ccc2nc3c(cc2c1)CSc1nnc(-c2ccc[nH]c2=S)n1N3 was tested, and the growth was 99.7% (inactive). With CN1CCN(C(=O)[C@]2(C)CC[C@]3(C)CC[C@]4(C)C(=CC(=O)[C@@H]5[C@@]6(C)CCC(=O)NC(C)(C)[C@@H]6CC[C@]54C)[C@@H]3C2)CC1 the growth was 94.4% (inactive). For COc1ccc(-c2nn(Cc3ccccc3)c3c2-c2oncc2CC3)cc1OC, the growth was 96.8% (inactive). O=c1[nH]c2c(s1)CCCC2CN1CCCCC1 (stereo unspecified) was tested, and the growth was 80.4% (inactive). In the case of CC(C)(C)CC(C)(C)Nc1c(-c2ccc3c(c2)OCO3)nc2cnccn12, the growth is reported as 82.7% (inactive).

Reference: PubChem BioAssay (NCI)
